This is a sample that favours compounds with a hit; in the whole collection about 6.1% have one here.
D3 antag – blocks the human D3 dopamine receptor; P35462; D3R cells, DiscoveRx beta-arrestin luminescence, antagonist mode; active compounds read low; max response, negative = inhibition, %; actives 2.5% (n = 360,000); in the data active means max response below about -50%; inconclusive means no clear call, values can overlap the other calls; further: on the % scale 0 is the no-effect control and ±100 the full control effect
Target sequence (P35462 whole entry, looked up): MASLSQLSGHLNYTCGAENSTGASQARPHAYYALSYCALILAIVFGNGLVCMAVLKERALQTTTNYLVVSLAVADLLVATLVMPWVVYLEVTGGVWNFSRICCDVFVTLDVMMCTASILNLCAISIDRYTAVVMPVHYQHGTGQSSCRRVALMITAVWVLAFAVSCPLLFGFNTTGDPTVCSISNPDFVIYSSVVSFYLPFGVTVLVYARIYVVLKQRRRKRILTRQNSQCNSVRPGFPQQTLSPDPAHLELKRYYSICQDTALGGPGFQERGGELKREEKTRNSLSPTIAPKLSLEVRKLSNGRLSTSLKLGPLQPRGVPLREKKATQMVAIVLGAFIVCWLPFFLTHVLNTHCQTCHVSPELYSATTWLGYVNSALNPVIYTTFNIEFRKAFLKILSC
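Cells plated overnight at 1500 cells/well, then exposed to library compounds with dopamine controls for 90 minutes at 37 degrees C. DiscoveRx reagent added for 30–60 minutes at room temperature; luminescence read, quantitative HTS format.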
D1 potentiator – potentiators of human D1 dopamine receptor; P21728; HEK293 TREx D1 cells, calcium flux, dopamine EC20 potentiation; potentiation, % at 10 µM; actives 0.036% (n = 360,000); in the data active means potentiation above about 30%; further: 0% is about no effect
D1 antag – blocks dopamine activation of the human D1 receptor; HEK293 TREx D1 cells, calcium flux, dopamine EC80; active compounds read low; P21728; activity change, negative = inhibition, % at 10 µM; actives 3.2% (n = 360,000); in the data active means activity change below about -30%; further: on the % scale 0 is the no-effect control and ±100 the full control effect
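Using tetracycline-induced force-coupled D1 Hek293 cells and a calcium dye, signals were followed for 180 s after compound, then for 180 s after EC80 dopamine, to detect inhibitors.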
D3 ag – D3 dopamine receptor (human) agonism. D3R DiscoveRx beta-arrestin cells, luminescence, 90 min. max activation, %. actives 0.58% (n = 410,000). AID 652048; in the data active means max activation above about 30%; further: 0% is about no effect
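Cells at 1500/well, incubated overnight, then treated with pinned compounds (dopamine as control) for 90 min at 37 degrees C. DiscoveRx reagent added for 30 - 60 minutes at room temperature; luminescence read.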
D1 ag – human D1 receptor agonism; P21728; HEK293 T-REx D1 cells, calcium flux, agonist mode; activation, % at 2 µM; actives 1% (n = 360,000); AID 504660; in the data active means activation above about 30%; further: 0% is about no effect
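Agonism was scored from calcium flux recorded over 180 s (1 read/s) after pintool compound addition, following a 10-cycle baseline. Cells were inducible force-coupled HEK293 TREx D1, plated overnight at 30 C and loaded with no-wash calcium dye.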
* marks the source's active call; other numbers are inactive results; ? = inconclusive; · = no result shown; ! = not active in a repeat.

SMILES	D3 antag	D1 potentiator	D1 antag	D3 ag	D1 ag
Cc1csc(NC(=O)c2ccc(OCC3CCCO3)cc2)n1 (stereo not given)	8	-7	-59*	4	14
Cc1ccc(NC(=O)c2ccc(OC(=O)c3ccco3)cc2)cc1	-10	-3	-2	-3	1
c1coc(CNC2CCCCCCC2)c1	-21	-2	-48*	0	3
Cc1ccccc1C(=O)Nc1nnc([C@@H]2C[C@H](O)[C@@H](CO)O2)s1	-19	·	·	-6	·
CCCc1cc(-c2[nH]ncc2-c2ccc3c(c2)OCCCO3)c(O)cc1OC	·	-1	-27	·	37*
Cc1ccc(S(=O)(=O)Nc2nc3n(n2)C(c2ccc(F)cc2)C=C(c2ccccc2)N3)cc1 (stereo not given)	·	1	-11	39*	0
CC1(C)CC(=O)C(N=Nc2ccc(F)cc2)=C(O)C1	-15	-5	-42*	-9	3
COc1ccccc1NC(=O)CSc1nc(=O)n(Cc2ccncc2)c2c1CCCC2	20	1	37	8	2
C=C(C)Cn1c2ccc(NC(=S)NCc3ccccc3F)cc2c(=O)n1C	-52*	·	·	-12	·
CCN(CC)c1nc(C)c(C(=S)Nc2cc([N+](=O)[O-])ccc2Cl)s1	?	-4	-3	-5	39*
O=C(NCc1cccs1)c1ccc2c(c1)N(Cc1cccc(F)c1)C(=O)c1ccccc1S2	·	0	8	-9	8
CCc1ccc(S(=O)(=O)c2nnn3c2nc(Nc2cc(OC)cc(OC)c2)c2cc(Cl)ccc23)cc1	·	-4	2	0	0
O=C(NCc1cccc(Cl)c1)c1cc2c(s1)-c1ccccc1OC2	·	-8	-50*	-15	4
Cc1cccc(NC(=O)CCN2C(=O)c3ccccc3S2(=O)=O)c1C	4	1	7	5	3
CS(=O)(=O)c1ccc(C(=O)Nc2nc(-c3ccco3)c(-c3ccco3)s2)cc1	-26	-2	-14	-8	3
COc1ccc(C)cc1NC(=O)CSc1nc(=O)n(CCCN2CCOCC2)c2c1CCCC2	-2	-5	-2	-25	-1
O=C(CNC(=O)c1ccc(F)cc1)OCc1cc(=O)n2ccsc2n1	·	-3	-7	0	0
CN(C)c1cccc(C(=O)OCc2cc(=O)oc3cc(O)ccc23)c1	2	0	15	1	1
CC(C)NC(=O)Cn1nc(C(F)(F)F)c2c1CCC2	15	-1	1	7	4
CN(C)S(=O)(=O)c1ccc(S(=O)(=O)Nc2ccc3c(c2)oc2ccccc23)cc1	11	2	-5	11	-2
O=C(CCc1ccccc1)NC(=S)Nc1ccccc1[N+](=O)[O-]	?	-1	-34*	-1	-1
Cc1ccc(S(=O)(=O)NC(=O)Nc2cc(C(C)(C)C)on2)cc1	1	2	-37*	1	2
CCC(CO)Oc1cc(NCc2ccncc2)c2ncn(C(C)C)c2c1 (stereo not given)	1	·	·	56*	·
COc1ccccc1N(C)S(=O)(=O)c1ccc(Cl)c(C(=O)OCc2c(C)noc2C)c1	4	-13	-29	-2	31*
CCc1ccc(OCC(=O)NC(NC(=S)Nc2ccccc2C)C(Cl)(Cl)Cl)cc1 (stereo not given)	-57*	-11	3	-20	8
SMILES	D3 antag	D1 potentiator	D1 antag	D3 ag	D1 ag
CCOC(=O)c1c(C)n(-c2ccccc2)c2ccc(O)cc12	-7	-6	-70*	1	4
COc1ccccc1NC(=O)C/C(C)=N/NC(=O)c1ccccn1	4	-2	-38*	17	0
Cc1cc(N)ccc1N1CCCC1	-55*	-4	7	-7	2
Cc1ccc(-c2nn(C)c(=O)c3ccccc23)cc1S(=O)(=O)NCCN1CCOCC1	-53*	0	20	-5	-3
N#C/C(=C\c1ccc(OCC(N)=O)cc1)C(=O)NC1CC1	-2	-17	-36*	4	-1
COc1ccc(Cl)cc1-n1cc(-c2ccccc2)nc1SCC(=O)Nc1ccc(C)cc1	·	1	0	-6	3
COCCn1c(C)cc(C(=O)CSc2nc(C)nc3sc4c(c23)CCC4)c1C	40	·	·	54*	·
CCn1c(-c2ccc(C)cc2)n[nH]c1=S	?	-10	-17	-1	0
CC[C@H](NC(C)C)[C@H](O)c1ccc(O)c2[nH]c(=O)ccc12	·	·	·	45*	·
Cc1c(C(=O)NCc2ccc3c(c2)OCO3)sc2nc(-c3ccc(F)cc3)cn12	16	-12	-42*	-2	4
O=C(O)c1cc(O)c2c(c1)[C@H]([C@H]1c3cc(C(=O)O)cc(O)c3C(=O)c3c(O[C@@H]4O[C@H](CO)[C@@H](O)[C@H](O)[C@H]4O)cccc31)c1cccc(O[C@@H]3O[C@H](CO)[C@@H](O)[C@H](O)[C@H]3O)c1C2=O	·	·	·	-8	·
CCOC(=O)C1(C)CCCN(C(=O)c2cc(C#N)cs2)C1 (stereo not given)	-6	·	·	-5	·
Brc1ccc(CN2CCN(c3ccccc3)CC2)o1	-20	-3	-17	4	1
COC(=O)N(C)C[C@@H]1OCc2cnnn2CCCC(=O)N([C@H](C)CO)C[C@H]1C	0	·	·	-8	·
C#Cc1ccc(CN2CCC(C(=O)Nc3ccc(Oc4ccccc4)nc3)CC2)cc1	-4	-5	-12	-15	41*
CC(=O)c1c(CSc2ccccc2)oc2ccc(O)c(CN(C)C)c12	4	-12	-13	-9	20
COc1cc(-c2noc(-c3ccc(N4CCN(C)CC4)c([N+](=O)[O-])c3)n2)cc(OC)c1OC	·	-3	-22	7	12
COC(=O)/C=C1\N/C(=N\c2nc(C)cc(C)n2)N(c2ccccc2)C1=O	16	-3	-52*	-9	0
CC(=O)Nc1ccc(NC(=O)c2nc(S(=O)(=O)Cc3ccc(F)cc3)ncc2Cl)cc1	·	-1	-4	-24	-2
CCOC(=O)c1c(NC(=O)COc2ncnc3sccc23)sc2c1CCC2	20	3	18	35*	3
CN(C)S(=O)(=O)c1cc(NC(=O)CN2CCN(c3ccccc3)CC2)ccc1Cl	9	-3	4	64*	3
Cc1cc(/C=C2\SC(=S)N(Cc3ccco3)C2=O)c(C)n1-c1ccccc1	-19	-1	-20	-1	31*
COc1ccccc1NC(=O)CN1CCC(c2nc3ccc(C)cc3[nH]2)CC1	8	-3	6	-8	2
CCn1cc([N+](=O)[O-])c(C(=O)N2N=C(c3cccc4ccccc34)CC2c2ccccc2O)n1 (stereo not given)	?	12	12	1	0
O=C(Nc1ccc(C(=O)OCc2cc(=O)n3nc(C4CC4)sc3n2)cc1)c1ccccc1	·	0	-4	-2	0
O=S1(=O)CCOC(CO)CN1Cc1ccc(Cl)c(Cl)c1 (stereo not given)	-18	·	·	4	·
Nc1ccc2nc(SCc3cccc(F)c3)sc2c1	11	-2	-4	-5	-1
CNC(=O)c1[nH]cnc1C(=O)NCC(=O)OCc1ccccc1	20	-5	2	9	0

Compound activity (PubChem BioAssay)
